# Experiments:
# Assay in all cases: DAPPL (digital affinity profiling via proximity ligation, sequencing); 10 mM Tris-HCl pH 7.5, 50 mM NaCl, 1 mM DTT, 4% glycerol, room temperature, 30 min; GST-TFs on glutathione beads, 16-mer random dsDNA library, 0.1% formaldehyde crosslink after washing; high values mean tight binding
# [1] = molecular target: T1, FLI1 (Homo sapiens, UniProt Q01543 1-452); conditions: protein: recombinant; tags: N-terminal GST; dsDNA, one strand shown
# T1 sequence: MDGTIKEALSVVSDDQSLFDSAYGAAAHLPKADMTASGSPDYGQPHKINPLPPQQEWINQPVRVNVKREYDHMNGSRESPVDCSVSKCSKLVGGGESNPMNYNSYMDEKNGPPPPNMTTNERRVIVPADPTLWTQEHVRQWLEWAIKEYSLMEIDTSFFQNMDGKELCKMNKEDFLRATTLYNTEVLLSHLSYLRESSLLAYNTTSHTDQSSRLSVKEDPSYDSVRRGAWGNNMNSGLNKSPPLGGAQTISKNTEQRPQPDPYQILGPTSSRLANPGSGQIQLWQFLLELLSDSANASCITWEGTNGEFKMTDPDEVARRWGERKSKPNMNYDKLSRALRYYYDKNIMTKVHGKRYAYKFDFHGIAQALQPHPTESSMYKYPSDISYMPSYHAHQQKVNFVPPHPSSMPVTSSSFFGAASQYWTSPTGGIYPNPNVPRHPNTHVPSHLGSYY
# How it was run: (§1)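 A tag-only sample was pooled with DNA-barcoded human transcription factors that had been expressed in yeast as GST fusions and captured on glutathione beads. The pools were incubated for 30 min at room temperature with 200 nmole of a random double-stranded 16-mer DNA library in Tris/NaCl/DTT/glycerol buffer, then washed, crosslinked with 0.1% formaldehyde, proximity-ligated (BsaI/T4 ligase, 1 h, 37 °C), PCR-amplified and sequenced on an Illumina NextSeq500. Binding signal is each hexamer's read frequency for a factor divided by its frequency for the tag-only sample.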
# [2] = molecular target: T2, ELK1 (Homo sapiens, UniProt P19419 1-428); conditions: protein: recombinant; tags: N-terminal GST; dsDNA, one strand shown
# T2 sequence: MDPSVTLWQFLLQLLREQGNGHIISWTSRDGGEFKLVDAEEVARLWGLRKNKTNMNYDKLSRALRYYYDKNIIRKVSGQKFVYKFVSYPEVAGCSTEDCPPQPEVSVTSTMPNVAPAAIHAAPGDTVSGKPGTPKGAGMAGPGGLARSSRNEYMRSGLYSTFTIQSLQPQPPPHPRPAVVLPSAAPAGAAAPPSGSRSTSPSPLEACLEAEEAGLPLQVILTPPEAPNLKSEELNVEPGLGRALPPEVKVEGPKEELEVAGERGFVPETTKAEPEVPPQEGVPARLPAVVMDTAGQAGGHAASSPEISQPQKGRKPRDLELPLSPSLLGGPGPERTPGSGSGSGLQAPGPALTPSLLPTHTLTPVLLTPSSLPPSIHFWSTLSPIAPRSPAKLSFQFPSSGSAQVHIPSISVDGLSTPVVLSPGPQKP
# How it was run: as §1
# [3] = molecular target: T3, GABPA (Homo sapiens, UniProt Q06546 1-454); conditions: protein: recombinant; tags: N-terminal GST; dsDNA, one strand shown
# T3 sequence: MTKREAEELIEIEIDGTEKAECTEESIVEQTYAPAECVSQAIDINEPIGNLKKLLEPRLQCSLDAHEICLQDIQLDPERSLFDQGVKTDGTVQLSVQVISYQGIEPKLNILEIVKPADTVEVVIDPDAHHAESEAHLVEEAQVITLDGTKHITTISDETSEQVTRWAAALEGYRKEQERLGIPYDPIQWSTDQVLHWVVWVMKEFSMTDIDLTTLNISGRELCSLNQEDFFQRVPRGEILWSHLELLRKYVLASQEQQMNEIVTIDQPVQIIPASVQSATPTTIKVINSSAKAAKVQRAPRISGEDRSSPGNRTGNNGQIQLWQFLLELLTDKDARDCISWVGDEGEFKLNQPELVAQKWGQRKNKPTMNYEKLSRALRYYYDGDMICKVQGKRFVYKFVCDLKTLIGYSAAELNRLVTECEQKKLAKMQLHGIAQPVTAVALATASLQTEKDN
# How it was run: as §1
# [4] = molecular target: T4, ERG (Homo sapiens, UniProt P11308 1-479); conditions: protein: recombinant; tags: N-terminal GST; dsDNA, one strand shown
# T4 sequence: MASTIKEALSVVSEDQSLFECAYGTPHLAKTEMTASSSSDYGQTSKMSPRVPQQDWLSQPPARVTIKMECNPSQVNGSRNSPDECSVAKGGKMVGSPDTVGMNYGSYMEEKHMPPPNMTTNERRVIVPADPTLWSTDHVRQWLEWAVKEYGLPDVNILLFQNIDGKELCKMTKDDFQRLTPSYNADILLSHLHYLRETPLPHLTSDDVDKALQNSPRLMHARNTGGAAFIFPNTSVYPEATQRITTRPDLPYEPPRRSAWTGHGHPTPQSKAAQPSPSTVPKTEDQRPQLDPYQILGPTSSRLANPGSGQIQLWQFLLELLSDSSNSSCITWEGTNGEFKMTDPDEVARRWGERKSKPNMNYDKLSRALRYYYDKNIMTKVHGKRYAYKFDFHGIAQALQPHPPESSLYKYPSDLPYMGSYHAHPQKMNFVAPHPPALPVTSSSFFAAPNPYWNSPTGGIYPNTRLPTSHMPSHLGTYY
# How it was run: as §1
# [5] = molecular target: ELF1 (Homo sapiens, UniProt P32519 1-619); conditions: protein: recombinant; tags: N-terminal GST; dsDNA, one strand shown
# How it was run: as §1
# [6] = molecular target: T5, EHF (Homo sapiens, UniProt Q9NZC4 1-300); conditions: protein: recombinant; tags: N-terminal GST; dsDNA, one strand shown
# T5 sequence: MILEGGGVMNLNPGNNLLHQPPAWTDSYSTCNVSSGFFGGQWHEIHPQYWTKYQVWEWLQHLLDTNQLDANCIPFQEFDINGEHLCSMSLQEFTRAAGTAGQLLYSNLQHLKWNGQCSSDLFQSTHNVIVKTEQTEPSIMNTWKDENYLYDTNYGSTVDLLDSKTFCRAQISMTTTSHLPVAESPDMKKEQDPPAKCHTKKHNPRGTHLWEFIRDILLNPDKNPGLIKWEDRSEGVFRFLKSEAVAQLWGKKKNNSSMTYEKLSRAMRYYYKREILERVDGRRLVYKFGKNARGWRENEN
# How it was run: as §1
# [7] = molecular target: SPI1 (Homo sapiens, UniProt P17947 1-270); conditions: protein: recombinant; tags: N-terminal GST; dsDNA, one strand shown
# How it was run: as §1
# [8] = molecular target: SPIB (Homo sapiens, UniProt Q01892 1-262); conditions: protein: recombinant; tags: N-terminal GST; dsDNA, one strand shown
# How it was run: as §1
# [9] = molecular target: T6, ELK3 (Homo sapiens, UniProt P41970 1-407); conditions: protein: recombinant; tags: N-terminal GST; dsDNA, one strand shown
# T6 sequence: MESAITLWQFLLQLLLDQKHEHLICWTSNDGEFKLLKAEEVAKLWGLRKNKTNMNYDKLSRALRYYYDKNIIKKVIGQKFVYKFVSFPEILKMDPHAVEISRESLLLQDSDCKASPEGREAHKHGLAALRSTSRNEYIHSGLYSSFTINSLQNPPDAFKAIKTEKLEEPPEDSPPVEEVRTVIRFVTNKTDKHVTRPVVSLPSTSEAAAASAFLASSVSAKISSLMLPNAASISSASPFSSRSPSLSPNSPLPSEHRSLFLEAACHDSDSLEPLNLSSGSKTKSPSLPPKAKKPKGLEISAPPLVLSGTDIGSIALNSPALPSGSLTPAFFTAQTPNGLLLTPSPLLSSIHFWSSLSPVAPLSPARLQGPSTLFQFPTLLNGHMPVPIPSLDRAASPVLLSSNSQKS
# How it was run: as §1
# [10] = molecular target: T7, FEV (Homo sapiens, UniProt Q99581 1-238); conditions: protein: recombinant; tags: N-terminal GST; dsDNA, one strand shown
# T7 sequence: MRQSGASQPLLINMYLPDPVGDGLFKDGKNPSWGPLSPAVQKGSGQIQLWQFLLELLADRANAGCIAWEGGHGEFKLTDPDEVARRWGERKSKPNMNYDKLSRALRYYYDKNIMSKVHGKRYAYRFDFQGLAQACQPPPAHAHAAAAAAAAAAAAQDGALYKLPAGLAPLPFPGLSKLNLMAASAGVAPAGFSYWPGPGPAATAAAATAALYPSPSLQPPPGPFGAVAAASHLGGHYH
# How it was run: as §1
# [11] = molecular target: ETV5 (Homo sapiens, UniProt P41161 1-510); conditions: protein: recombinant; tags: N-terminal GST; dsDNA, one strand shown
# How it was run: as §1
# [12] = molecular target: HSF1 (Homo sapiens, UniProt Q00613 1-529); conditions: protein: recombinant; tags: N-terminal GST; chain copies: 3; dsDNA, one strand shown
# How it was run: as §1
# [13] = molecular target: T8, SPIC (Homo sapiens, UniProt Q8N5J4 1-248); conditions: protein: recombinant; tags: N-terminal GST; dsDNA, one strand shown
# T8 sequence: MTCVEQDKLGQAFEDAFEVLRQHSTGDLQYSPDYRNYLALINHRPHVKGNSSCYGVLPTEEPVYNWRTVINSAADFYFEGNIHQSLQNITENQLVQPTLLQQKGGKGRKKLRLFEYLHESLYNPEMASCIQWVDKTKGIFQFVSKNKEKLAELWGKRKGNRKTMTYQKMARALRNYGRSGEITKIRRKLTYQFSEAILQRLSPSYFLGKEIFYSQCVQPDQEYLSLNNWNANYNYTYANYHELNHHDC
# How it was run: as §1
# [14] = molecular target: ELF4 (Homo sapiens, UniProt Q99607 1-663); conditions: protein: recombinant; tags: N-terminal GST; dsDNA, one strand shown
# How it was run: as §1
# [15] = molecular target: T9, ELK4 (Homo sapiens, UniProt P28324-2 1-405); conditions: protein: recombinant; tags: N-terminal GST; dsDNA, one strand shown
# T9 sequence: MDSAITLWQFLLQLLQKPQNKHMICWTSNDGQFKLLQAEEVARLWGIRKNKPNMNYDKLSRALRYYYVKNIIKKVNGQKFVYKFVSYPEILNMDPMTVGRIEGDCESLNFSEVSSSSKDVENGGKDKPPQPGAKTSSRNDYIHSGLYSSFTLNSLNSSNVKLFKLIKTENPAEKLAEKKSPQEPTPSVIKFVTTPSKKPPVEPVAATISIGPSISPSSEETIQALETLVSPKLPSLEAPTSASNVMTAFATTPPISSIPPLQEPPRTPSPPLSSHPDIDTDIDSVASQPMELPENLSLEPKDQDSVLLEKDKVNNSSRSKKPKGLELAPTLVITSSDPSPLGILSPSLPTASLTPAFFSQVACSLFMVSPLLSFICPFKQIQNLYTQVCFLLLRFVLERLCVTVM
# How it was run: as §1
# [16] = molecular target: T10, ETV2 (Homo sapiens, UniProt O00321 1-342); conditions: protein: recombinant; tags: N-terminal GST; dsDNA, one strand shown
# T10 sequence: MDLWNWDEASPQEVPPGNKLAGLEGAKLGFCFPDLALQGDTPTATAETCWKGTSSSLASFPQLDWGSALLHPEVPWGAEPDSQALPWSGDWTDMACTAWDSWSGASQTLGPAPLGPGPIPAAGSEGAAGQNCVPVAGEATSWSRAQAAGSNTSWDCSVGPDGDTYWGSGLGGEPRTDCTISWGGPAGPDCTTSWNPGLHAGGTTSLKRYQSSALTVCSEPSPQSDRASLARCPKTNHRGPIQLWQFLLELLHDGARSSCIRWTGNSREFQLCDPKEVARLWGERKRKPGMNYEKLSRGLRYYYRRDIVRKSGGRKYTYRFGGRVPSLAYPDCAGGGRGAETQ
# How it was run: as §1
# [17] = molecular target: T11, ELF3 (Homo sapiens, UniProt P78545 1-371); conditions: protein: recombinant; tags: N-terminal GST; dsDNA, one strand shown
# T11 sequence: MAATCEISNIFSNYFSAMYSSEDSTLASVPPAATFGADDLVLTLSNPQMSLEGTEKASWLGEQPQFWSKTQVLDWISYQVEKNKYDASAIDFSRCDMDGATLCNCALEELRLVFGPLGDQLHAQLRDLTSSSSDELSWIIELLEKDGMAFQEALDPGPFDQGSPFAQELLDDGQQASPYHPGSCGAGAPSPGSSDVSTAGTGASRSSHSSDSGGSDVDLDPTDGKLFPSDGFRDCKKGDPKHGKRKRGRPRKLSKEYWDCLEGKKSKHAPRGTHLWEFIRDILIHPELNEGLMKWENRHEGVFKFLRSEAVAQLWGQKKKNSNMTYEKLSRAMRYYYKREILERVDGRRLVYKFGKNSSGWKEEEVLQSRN
# How it was run: as §1
# [18] = molecular target: CRX (Homo sapiens, UniProt O43186 1-299); conditions: protein: recombinant; tags: N-terminal GST; dsDNA, one strand shown
# How it was run: as §1
# [19] = molecular target: ETV1 (Homo sapiens, UniProt P50549 1-477); conditions: protein: recombinant; tags: N-terminal GST; dsDNA, one strand shown
# How it was run: as §1
# Sequence of ETV1 (P50549 whole entry): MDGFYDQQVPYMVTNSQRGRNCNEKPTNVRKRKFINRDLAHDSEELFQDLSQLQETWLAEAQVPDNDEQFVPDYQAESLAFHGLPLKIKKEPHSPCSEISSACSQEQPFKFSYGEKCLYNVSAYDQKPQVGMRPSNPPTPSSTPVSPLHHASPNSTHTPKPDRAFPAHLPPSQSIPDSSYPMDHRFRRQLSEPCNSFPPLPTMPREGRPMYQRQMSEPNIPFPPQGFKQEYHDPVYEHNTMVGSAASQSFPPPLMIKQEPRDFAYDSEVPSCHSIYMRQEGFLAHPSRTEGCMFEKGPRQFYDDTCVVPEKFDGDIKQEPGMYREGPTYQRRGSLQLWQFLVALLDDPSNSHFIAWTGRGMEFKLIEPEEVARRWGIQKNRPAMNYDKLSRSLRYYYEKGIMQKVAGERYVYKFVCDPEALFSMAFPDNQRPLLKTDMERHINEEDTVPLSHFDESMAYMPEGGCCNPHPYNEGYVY
# Sequence of SPIB (Q01892 whole entry): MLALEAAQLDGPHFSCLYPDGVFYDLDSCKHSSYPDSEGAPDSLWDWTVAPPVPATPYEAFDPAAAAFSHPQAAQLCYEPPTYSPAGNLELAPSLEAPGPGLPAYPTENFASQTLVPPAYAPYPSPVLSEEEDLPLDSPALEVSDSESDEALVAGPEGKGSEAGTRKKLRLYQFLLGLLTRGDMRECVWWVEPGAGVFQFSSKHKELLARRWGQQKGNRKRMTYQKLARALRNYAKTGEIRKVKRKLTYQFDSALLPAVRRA
# Sequence of ELF4 (Q99607 whole entry): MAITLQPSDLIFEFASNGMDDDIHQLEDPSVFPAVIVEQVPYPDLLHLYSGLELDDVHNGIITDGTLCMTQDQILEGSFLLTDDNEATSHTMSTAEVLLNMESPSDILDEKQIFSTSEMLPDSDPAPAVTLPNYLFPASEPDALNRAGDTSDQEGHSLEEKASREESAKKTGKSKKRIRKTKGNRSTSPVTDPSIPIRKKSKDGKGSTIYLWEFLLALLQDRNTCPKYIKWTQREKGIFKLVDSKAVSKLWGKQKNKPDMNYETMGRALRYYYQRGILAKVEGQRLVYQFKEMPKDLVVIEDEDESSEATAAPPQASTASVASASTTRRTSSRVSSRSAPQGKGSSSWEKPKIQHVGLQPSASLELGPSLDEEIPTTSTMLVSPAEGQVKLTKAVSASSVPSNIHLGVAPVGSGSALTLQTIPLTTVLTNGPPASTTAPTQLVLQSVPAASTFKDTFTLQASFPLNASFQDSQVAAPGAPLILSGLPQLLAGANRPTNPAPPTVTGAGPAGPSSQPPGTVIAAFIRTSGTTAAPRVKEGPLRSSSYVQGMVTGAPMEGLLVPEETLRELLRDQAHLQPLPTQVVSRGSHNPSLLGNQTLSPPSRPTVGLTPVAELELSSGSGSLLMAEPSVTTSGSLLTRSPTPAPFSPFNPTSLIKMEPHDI
# Sequence of HSF1 (Q00613 whole entry): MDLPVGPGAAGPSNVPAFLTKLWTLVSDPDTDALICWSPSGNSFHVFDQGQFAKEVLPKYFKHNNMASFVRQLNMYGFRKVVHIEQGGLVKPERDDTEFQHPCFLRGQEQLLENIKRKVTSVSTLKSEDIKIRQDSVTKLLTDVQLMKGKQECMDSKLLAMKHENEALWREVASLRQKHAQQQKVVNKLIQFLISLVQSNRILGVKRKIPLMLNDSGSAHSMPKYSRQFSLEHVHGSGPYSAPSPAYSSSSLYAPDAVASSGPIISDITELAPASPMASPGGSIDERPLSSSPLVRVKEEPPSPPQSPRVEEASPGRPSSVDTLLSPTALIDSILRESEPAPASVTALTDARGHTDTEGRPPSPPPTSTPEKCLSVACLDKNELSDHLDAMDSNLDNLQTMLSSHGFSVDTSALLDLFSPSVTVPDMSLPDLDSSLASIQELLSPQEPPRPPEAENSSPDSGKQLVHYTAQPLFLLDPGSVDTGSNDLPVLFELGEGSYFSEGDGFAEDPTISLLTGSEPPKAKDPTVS
# Sequence of ETV5 (P41161 whole entry): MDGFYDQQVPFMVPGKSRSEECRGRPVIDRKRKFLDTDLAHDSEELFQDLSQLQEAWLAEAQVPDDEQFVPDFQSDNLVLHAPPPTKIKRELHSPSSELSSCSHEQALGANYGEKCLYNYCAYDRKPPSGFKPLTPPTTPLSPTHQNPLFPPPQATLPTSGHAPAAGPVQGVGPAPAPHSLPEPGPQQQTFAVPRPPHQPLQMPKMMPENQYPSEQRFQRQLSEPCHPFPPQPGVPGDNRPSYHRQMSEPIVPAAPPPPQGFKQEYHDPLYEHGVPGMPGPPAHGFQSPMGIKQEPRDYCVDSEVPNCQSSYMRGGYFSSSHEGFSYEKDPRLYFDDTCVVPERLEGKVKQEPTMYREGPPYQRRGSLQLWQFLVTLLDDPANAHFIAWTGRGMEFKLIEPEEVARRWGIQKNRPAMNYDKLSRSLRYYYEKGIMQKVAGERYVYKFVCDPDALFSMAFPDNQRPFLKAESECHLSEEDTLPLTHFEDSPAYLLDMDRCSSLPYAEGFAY
# Sequence of CRX (O43186 whole entry): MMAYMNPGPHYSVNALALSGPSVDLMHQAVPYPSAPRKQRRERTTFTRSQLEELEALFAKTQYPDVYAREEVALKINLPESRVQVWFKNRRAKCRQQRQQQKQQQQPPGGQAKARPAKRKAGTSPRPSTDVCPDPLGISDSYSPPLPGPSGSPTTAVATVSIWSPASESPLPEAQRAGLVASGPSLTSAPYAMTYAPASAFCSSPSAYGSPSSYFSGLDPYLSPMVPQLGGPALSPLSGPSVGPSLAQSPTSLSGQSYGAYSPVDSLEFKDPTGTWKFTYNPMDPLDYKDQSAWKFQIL
# Sequence of ELF1 (P32519 whole entry): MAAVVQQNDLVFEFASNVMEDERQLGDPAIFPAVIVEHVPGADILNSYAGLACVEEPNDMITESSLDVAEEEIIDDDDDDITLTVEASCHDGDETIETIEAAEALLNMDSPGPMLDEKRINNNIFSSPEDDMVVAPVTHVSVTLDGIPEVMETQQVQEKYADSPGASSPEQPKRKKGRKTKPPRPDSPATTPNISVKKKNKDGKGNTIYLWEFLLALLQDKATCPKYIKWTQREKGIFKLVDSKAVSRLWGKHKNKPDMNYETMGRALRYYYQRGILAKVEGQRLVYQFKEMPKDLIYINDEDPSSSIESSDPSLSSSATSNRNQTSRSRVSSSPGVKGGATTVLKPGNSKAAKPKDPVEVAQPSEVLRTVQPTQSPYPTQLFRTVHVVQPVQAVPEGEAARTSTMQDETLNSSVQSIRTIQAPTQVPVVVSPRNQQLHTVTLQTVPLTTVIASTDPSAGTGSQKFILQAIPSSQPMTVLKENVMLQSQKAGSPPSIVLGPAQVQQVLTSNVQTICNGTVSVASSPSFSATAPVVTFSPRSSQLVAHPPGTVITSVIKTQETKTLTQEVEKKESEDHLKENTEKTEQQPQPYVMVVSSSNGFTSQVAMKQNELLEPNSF
sequence,measurement,setting,value
TGCTCG,binding signal,[1],"1.3 fold enrichment (6-mer frequency, TF over GST control)"
same,binding signal,[2],"1.2 fold enrichment (6-mer frequency, TF over GST control)"
same,binding signal,[3],"1.21 fold enrichment (6-mer frequency, TF over GST control)"
same,binding signal,[4],"1.17 fold enrichment (6-mer frequency, TF over GST control)"
same,binding signal,[5],"1.18 fold enrichment (6-mer frequency, TF over GST control)"
same,binding signal,[6],"1.17 fold enrichment (6-mer frequency, TF over GST control)"
same,binding signal,[7],"1.35 fold enrichment (6-mer frequency, TF over GST control)"
same,binding signal,[8],"1.27 fold enrichment (6-mer frequency, TF over GST control)"
same,binding signal,[9],"1.04 fold enrichment (6-mer frequency, TF over GST control)"
same,binding signal,[10],"1.23 fold enrichment (6-mer frequency, TF over GST control)"
same,binding signal,[11],"1.31 fold enrichment (6-mer frequency, TF over GST control)"
same,binding signal,[12],"1.56 fold enrichment (6-mer frequency, TF over GST control)"
same,binding signal,[13],"1.33 fold enrichment (6-mer frequency, TF over GST control)"
same,binding signal,[14],"1.24 fold enrichment (6-mer frequency, TF over GST control)"
same,binding signal,[15],"1.26 fold enrichment (6-mer frequency, TF over GST control)"
same,binding signal,[16],"1.21 fold enrichment (6-mer frequency, TF over GST control)"
same,binding signal,[17],"1.28 fold enrichment (6-mer frequency, TF over GST control)"
same,binding signal,[18],"1.17 fold enrichment (6-mer frequency, TF over GST control)"
same,binding signal,[19],"1.28 fold enrichment (6-mer frequency, TF over GST control)"

# From publication PMC7862700, “An all-to-all approach to the identification of sequence-specific readers for epigenetic DNA modifications on cytosine”
